Reference: PubChem BioAssay AID686979 (National Center for Advancing Translational Sciences (NCATS), 2013)
The campaign covered roughly 420,000 compounds. About 50,000 (12%) were called active. About 26% were inconclusive and are not listed. This excerpt belongs to a sample that is enriched for actives. Unmarked numbers belong to inactive results. Calls come from the whole dose curve; as a rule, active = well fitted inhibition curve with a large enough effect; inconclusive = small, poorly fitted or top-dose-only effect; inactive = flat fitted curve, though single readings scatter.
% is set by controls: 0 for no effect and ±100 for the full control effect; potency is the fitted concentration of half-maximal effect.

Test: qHTS for Inhibitors of human tyrosyl-DNA phosphodiesterase 1 (TDP1): qHTS in cells in presence of CPT; note: nearly all actives have a fitted effect of over 55% in size
Conditions: chicken DT40 Tdp1-/-;hTDP1 cells + 20 nM CPT, ATP luminescence, 48 h; series mostly up to 46.2 µM; activity change, negative = growth inhibition: at the top concentration
How it was run: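 Cell growth measured by CellTiter-Glo luminescence after a minimum 48 h, 37 C compound exposure with 20 nM CPT in Tdp1-knockout DT40 cells stably expressing hTDP1, seeded 400/well; qHTS titration format.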
With `CCCCCc1c(-c2ccc(OC)c(OC)c2)ncn1CCc1ccccc1OC` the Potency was 2.31 µM (active).
In the case of `COc1ccc(C)cc1S(=O)(=O)N(CC(=O)Nc1cccc([N+](=O)[O-])c1)c1ccc(C)cc1`, the Potency is reported as 18.4 µM (active).
With `CCN(CC)C(=O)c1nc[nH]c1C(=O)N(C)Cc1ccccc1` the “activity change, negative = growth inhibition” value was 4.56%.
For `COc1ccc(C(=O)NNC(=S)NC(=O)c2ccccc2)cc1`, the Potency was 9.2 µM (active).
In the case of `COc1cc(C(=O)N(Cc2ccc(C(C)C)cc2)C2CCS(=O)(=O)C2)cc(OC)c1OC` (centres undefined), the “activity change, negative = growth inhibition” value is reported as -0.678%.
For `O=C(Nc1cc(-c2nc3ccccc3o2)ccc1Cl)c1cc([N+](=O)[O-])ccc1N1CCOCC1`, the “activity change, negative = growth inhibition” value was -23.5%.
For `Cc1cnc(NC(=O)CSc2c(Cl)cccc2Cl)s1`, the Potency was 14.6 µM (active).
For `S=C(NNC(=S)NC1CC2CCC1C2)NC1CC2C=CC1C2` (centres undefined), the “activity change, negative = growth inhibition” value was -28.8%.
In the case of `COc1ccc(C)cc1NC(=S)N1CCOCC1`, the “activity change, negative = growth inhibition” value is reported as 4.73%.
With `CCOC(=O)CSc1nc2c(sc(=S)n2CCc2ccccc2)c(=O)n1Cc1ccco1` the Potency was 20.6 µM (active).
For `Cc1ccccc1NC(=O)CCNS(=O)(=O)c1ccc2[nH]c(=O)oc2c1`, the “activity change, negative = growth inhibition” value was 12%.
For `CCN(CC)C(=O)[C@H]1C[C@H](CC(=O)NCC23CC4CC(CC(C4)C2)C3)C(=O)N2CCc3c([nH]c4cc(CCC(=O)N(C)C)ccc34)[C@]12C`, the Potency was 20.6 µM (active).
In the case of `COc1ccc(C(=O)C2CCCN(C(=O)c3cnsn3)C2)c(C)c1` (centres undefined), the “activity change, negative = growth inhibition” value is reported as -24.1%.
For `CCc1ccc(S(=O)(=O)c2nnn3c2nc(NCc2ccccc2OC)c2cc(Cl)ccc23)cc1`, the “activity change, negative = growth inhibition” value was -16.5%.
For `Cc1ccccc1CN1C(=O)CSCC1(C)C(=O)Nc1c(C)cccc1C` (centres undefined), the “activity change, negative = growth inhibition” value was -1.64%.
With `O=C(Nc1cc2c3c(c1)CC(=O)N3CCC2)c1ccccc1F` the “activity change, negative = growth inhibition” value was 12%.
With `C#CCOCCOCCOCCNc1nc(N2CCN(C(=O)CCCCCCCCCCNC(=O)[C@H](CCCCN)n3cc(C)nn3)CC2)nc(N2CCN(C(=O)CCCCCCCCCCNC(=O)[C@H](CO)n3cc(CCCSC)nn3)CC2)n1` the Potency was 14.6 µM (active).
For `CN(C(=O)c1ccccc1)c1nccnc1C#N`, the “activity change, negative = growth inhibition” value was 19.1%.
With `CCNC(=O)COc1cc(C)c(Br)c(C)c1` the “activity change, negative = growth inhibition” value was -8.79%.
For `CCCNC(=O)C1(C)CCN(C(=O)c2cc(F)ccc2C)C1` (centres undefined), the “activity change, negative = growth inhibition” value was -11.1%.
For `O=C(CCN1C(=O)C2CCCCC2C1=O)Nc1ccc(OC(F)F)cc1` (centres undefined), the “activity change, negative = growth inhibition” value was 0.993%.
With `COc1cc(NS(=O)(=O)c2ccc(NC(=O)c3ccc([N+](=O)[O-])cc3)cc2)ncn1` the “activity change, negative = growth inhibition” value was -12.7%.
In the case of `CC(Nc1ccc([N+](=O)[O-])cc1[N+](=O)[O-])c1ccccc1` (centres undefined), the “activity change, negative = growth inhibition” value is reported as 3.71%.
With `Cc1ccc(-n2cnc3cc(C(=O)NCCC4=CCCCC4)ccc32)cc1Cl` the Potency was 18.4 µM (active).
In the case of `CN=C(c1ccccc1)c1c(C)cccc1C`, the “activity change, negative = growth inhibition” value is reported as -7.69%.
In the case of `O=C(O)C1CCCCC1C(=O)N1CCN(S(=O)(=O)c2ccc(F)cc2)CC1` (centres undefined), the “activity change, negative = growth inhibition” value is reported as 12.7%.
In the case of `COC(=O)c1c(NC(=O)CCCC(=O)O)sc2c1CCCCC2`, the “activity change, negative = growth inhibition” value is reported as 2.67%.
For `C[C@H](CO)N1C[C@H](C)[C@H](CN(C)C(=O)c2ccncc2)OCc2ccccc2-c2c(n(C)c3ccccc23)C1=O`, the “activity change, negative = growth inhibition” value was -22.7%.
With `CCc1nc(SCC(=O)NNC(=O)c2ccc(C)cc2)c2ccccc2n1` the “activity change, negative = growth inhibition” value was -13.1%.
For `Cc1cc(C)c(C#N)c(Nc2cccc(Br)c2)n1`, the “activity change, negative = growth inhibition” value was -4.23%.
In the case of `CCCNC(=O)C1(C)CCCN(Cc2c(C)nn(-c3ccccc3)c2C)C1` (centres undefined), the “activity change, negative = growth inhibition” value is reported as -11.8%.
With `COc1cc(/C=N\NC(=O)C2C(=O)NCC2c2ccccc2)cc(OC)c1O` (centres undefined) the “activity change, negative = growth inhibition” value was 9.54%.
For `COc1cc(OC)cc(C(=O)NCC(=O)OCC(=O)NC(C)CCc2ccccc2)c1` (centres undefined), the “activity change, negative = growth inhibition” value was -22%.
In the case of `CC12CN(Cc3ccccc3)CC(C)(CN(Cc3ccccc3)C1)C2=NO`, the Potency is reported as 23.1 µM (active).
For `O=C(COc1ccccc1)Nc1ccc(C(=O)N2CCCC2)cc1`, the “activity change, negative = growth inhibition” value was 1.05%.
With `COc1ccc(-c2nc(CS(=O)CC(=O)N3CCc4ccccc4C3)c(C)o2)cc1` (centres undefined) the Potency was 16.4 µM (active).
In the case of `C=C1CCN([C@H](C(=O)NCc2cc(OC)c(OC)c(OC)c2)C(C)C)S(=O)(=O)c2ccccc21`, the “activity change, negative = growth inhibition” value is reported as -1.11%.
With `COc1ccc(NC(=O)C2C3CCC(O3)C2C(=O)O)cc1OC` (centres undefined) the “activity change, negative = growth inhibition” value was -3.95%.
In the case of `COc1ccccc1OCCNC(=O)c1cc([N+](=O)[O-])cc([N+](=O)[O-])c1`, the “activity change, negative = growth inhibition” value is reported as 2.49%.
In the case of `Cc1ccc(S(=O)(=O)N2CC(C)N(S(C)(=O)=O)C2)cc1` (centres undefined), the “activity change, negative = growth inhibition” value is reported as 7.03%.
In the case of `Cc1ccc(OCC(=O)OCc2cc(=O)n3nc(C4CC4)sc3n2)cc1`, the “activity change, negative = growth inhibition” value is reported as -14.9%.
With `CCNC(=O)N1CCNC(=O)C1CC(=O)Nc1ccc(C(=O)OCC)cc1` (centres undefined) the “activity change, negative = growth inhibition” value was 5.76%.
Molecule `Cc1ccc(-c2ccnc(-n3ncc(C(=O)N(C)Cc4cccc5ncccc45)c3C3CC3)n2)o1` has an activity change, negative = growth inhibition of 10% [at 9.04 µM].
For `Cc1ccc(-n2c(C)nnc2SCC(=O)NC2CC2)cc1`, the “activity change, negative = growth inhibition” value was -4.64%.
With `O=C(O)CCC(=O)Nc1ccc(OCC2CCCO2)cc1` (centres undefined) the “activity change, negative = growth inhibition” value was 19.8%.
With `COc1ccc(CC(=O)Nc2nc(-c3ccc(F)c(F)c3)cs2)cc1OC` the Potency was 10.3 µM (active).
With `COc1ccccc1N(C)S(=O)(=O)c1ccc(Cl)c(C(=O)N2CCC(C(N)=O)CC2)c1` the “activity change, negative = growth inhibition” value was -26.7%.
With `CN(C)C(=O)c1ccc(NC(=O)COC(=O)c2cc3c(s2)CCCCC3)cc1` the “activity change, negative = growth inhibition” value was -13.4%.
With `NC(=S)N/N=C/c1coc2cc(Cl)ccc2c1=O` the “activity change, negative = growth inhibition” value was -8.57%.
For `O=C(c1cccc(Br)c1)N1CCN(Cc2cc(=O)n3nc(-c4ccccc4)sc3n2)CC1`, the “activity change, negative = growth inhibition” value was -1.68%.
For `Cc1ccc(S(=O)(=O)CCC(=O)Nc2nnc(CC(C)C)s2)cc1`, the Potency was 20.6 µM (active).
In the case of `COc1ccc(OCCCn2c(C)nc3cc(C)c(C)cc32)cc1`, the Potency is reported as 11.6 µM (active).
In the case of `O=C(CSc1nnc(Cn2cnc3ccccc32)o1)c1ccccc1`, the Potency is reported as 11.6 µM (active).
For `O=C(c1ccc(S(=O)(=O)N2CCOCC2)cc1)N1CCN(c2ccccc2)CC1`, the “activity change, negative = growth inhibition” value was -0.43%.
For `CC(=O)Nc1ccc(-c2cn3cccnc3n2)cc1`, the “activity change, negative = growth inhibition” value was -9.08%.
With `CC(=O)CSc1nc(CCc2ccccc2)c(C#N)c(=O)[nH]1` the “activity change, negative = growth inhibition” value was -8.62%.
In the case of `CC(C)(C)NC(=O)COc1ccc(CNc2ccc3[nH]c(=O)[nH]c3c2)cc1`, the “activity change, negative = growth inhibition” value is reported as 2.77%.
With `CC(CNC(=O)c1ccc(Br)o1)NC(=O)c1ccc(Br)o1` (centres undefined) the Potency was 8.2 µM (active).
With `CCOP(=O)(OCC)C(Nc1ccc([N+](=O)[O-])cc1)c1ccc(Cl)cc1` (centres undefined) the “activity change, negative = growth inhibition” value was -22%.
With `COc1ccc(OCc2cccc(C(=O)N3CCCC3)c2)cc1` the “activity change, negative = growth inhibition” value was -16.4%.
For `COc1ccc(C(=O)c2oc3ccccc3c2NC(=O)COc2cccc(C)c2)cc1`, the “activity change, negative = growth inhibition” value was -10.2%.
For `COc1cccc(CNCCc2c[nH]c3ccccc23)c1OCc1ccccc1F`, the Potency was 10.3 µM (active).
In the case of `O=C(CSc1ccc(-c2cccs2)nn1)Nc1ccccc1F`, the “activity change, negative = growth inhibition” value is reported as -10.7%.
With `COc1ccc(S(=O)(=O)NCC(c2ccc(N(C)C)cc2)N2CCCC2)cc1` (centres undefined) the “activity change, negative = growth inhibition” value was -7.81%.
